EBV LMP1 NFkB – reduces LMP1-driven NF-kappaB luciferase signal | AID 504558 | inhibition, % at 12.5 µM | hit rate 0.69% among 350,000 | LMP1-induced NF-kappaB luciferase reporter cells, luminescence; in the data active means inhibition above about 41%; inconclusive means no clear call, values can overlap the other calls;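 further: 0% = neutral control wells and 100% = reference inhibitor control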
aSyn 5UTR inh – MLPCN primary screen, SNCA 5' untranslated region. alpha-synuclein 5'UTR reporter, inhibitor activity. inhibition, % (tested at 7.5 µM). hit rate 0.82% among 300,000. AID 1813; in the data active means inhibition above about 60%; inconclusive means no clear call, values can overlap the other calls;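 further: H4 neuroglioblastoma cells stably carrying SNCA 5'UTR luciferase fusion; 0% = DMSO wells and 100% = positive control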
PAX8 inh HTS – lowers PAX8-driven luciferase in RMG-I cells | RMG-I TPO-luciferase reporter, SteadyGlo, 24 h | inhibition, % at 12.6 µM | hit rate 1.2% among 360,000 | AID 652154;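 active means mean replicate inhibition at least 60% with every replicate also reaching 60%; inconclusive means only one of the two criteria is met; inactive means mean below 60% and not all replicates reaching 60%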;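 further: luciferase light reporting Pax8 driven TPO promoter activity; plate controls were median of neutral control wells for no effect and mitoxantrone controls for full effect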
Shn3 inh set2 – inhibitors of Schnurri-3 3'UTR reporter in osteoblasts; AID 588674; hit rate 0.52% among 360,000; inhibition, % at 12.5 µM; Clone20 osteoblast Shn3 3'UTR firefly luciferase, 24 h;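 active means mean inhibition of at least 75% with every replicate also reaching 75%; inconclusive means mean inhibition at least 75% but some replicate below; inactive means mean inhibition below 75%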;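 further: 0% = median of neutral control wells and 100% = pilot-screen positive control compound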
MITF TRPM1 inh – reduces MITF-dependent TRPM1 promoter luciferase signal. hit rate 0.83% among 330,000. inhibition, % at 12.5 µM. SK-MEL-5 TRPM1 promoter luciferase, 24 h;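 active means mean inhibition across replicates of 60% or more, whatever share of single replicates reaches that level; inconclusive means some that reach 60%, reason not given; inactive means mean inhibition across replicates below 60%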
An asterisk follows results filed as active; u = inconclusive; x = no result given. Shown are actives, neighbours in structure and some others; about 2.1% of the full set was active somewhere.

SMILES	EBV LMP1 NFkB	aSyn 5UTR inh	PAX8 inh HTS	Shn3 inh set2	MITF TRPM1 inh
Cc1cc(NC(=O)CCCS(=O)(=O)c2nc(-c3cccs3)cc(C(F)(F)F)n2)no1	-0.2	-91.9	106.1*	94.8*	95.2*
CCOC(=O)c1ccc2nc(Nc3nc4ccc(F)cc4s3)sc2c1	24.2	13.3	49.0	34.5	96.4*
CCN(CC(=O)Nc1c(F)cccc1F)C(=O)CCCN1C(=O)c2ccccc2C1=O	4.3	x	13.0	-0.1	x
O=C(Nc1cc(C(F)(F)F)ccc1N1CCOCC1)C1=NN(c2ccccc2)C(=O)CC1	3.3	-4.4	80.4*	8.0	-9.5
CCCC(=O)Nc1ccc2c(c1)OC[C@H](C)N(C)C[C@@H](C)[C@@H](OC)CN(C)C2=O	x	x	-6.9	x	x
Cc1ccc2nc(Cl)nc(-c3ccccc3)c2c1	4.5	14.7	26.4	0.9	17.9
Cc1cc(=O)[nH]c(N2CCOCC2)n1	-0.4	3.3	-8.7	-19.5	-5.4
Cc1cccc(NCc2ccccc2OCc2ccccc2F)c1	-12.5	8.0	-4.4	6.2	-7.5
C[C@@H]1CCCCO[C@@H](CN(C)Cc2ccc(Cl)c(Cl)c2)[C@@H](C)CN([C@@H](C)CO)C(=O)c2cc(NS(=O)(=O)c3cccs3)ccc2O1	x	x	8.1	x	x
CCOC(=O)N/N=C\c1ccc([N+](=O)[O-])s1	7.1	-55.6	13.0	-11.3	29.0
O=C(c1ccc(CS(=O)c2ccccc2Cl)o1)N1CCN(c2ccccc2)CC1 (stereo not drawn)	2.5	110.1*	12.0	10.1	4.0
Cn1nc(C(C)(C)C)cc1C(=O)N1CCCCC1c1cc(C(=O)Nc2cccc3c2CCCC3)no1 (stereo not drawn)	x	x	-3.3	80.9*	x
CN(N=Nc1nc[nH]c1C(N)=O)C1CCCCC1	x	x	99.9*	12.6	x
O=C(Nc1ccc([N+](=O)[O-])cc1)C1C(c2ccccc2)=C1c1ccccc1	-3.9	-15.4	x	13.0	10.0
COc1ccc(CNC(=O)NCCc2c[nH]c3ccccc23)cc1	-7.0	-20.2	3.1	4.7	1.7
Cc1ccccc1/C=N/n1c(COc2ccccc2)n[nH]c1=S	x	16.6	-11.9	9.6	-2.4
O=C(Nc1cccc(Br)c1)Oc1cccc2cccnc12	x	x	10.6	6.4	x
Cc1ccc(S(=O)(=O)Nc2ccc3c(c2)CC(=O)N([C@@H](C)CO)C[C@@H](C)[C@H](CN(C)Cc2ccc(Cl)c(Cl)c2)O3)cc1	x	x	92.0*	x	x
O=C1C(=O)c2ccc(-c3ccccc3)cc2-c2ccccc21	91.1*	118.6*	x	96.2*	103.9*
CCC[n+]1c(C)sc2c3c(ccc21)CCCC3	22.9	x	x	92.1*	67.4*
CCOC(=O)c1sc2nc(CSc3ccccc3)nc(N3CCCN(C)CC3)c2c1C	-15.3	78.3*	27.8	5.0	14.5
Cc1ccc[n+](C2=C([O-])c3ccccc3C(=O)C2=O)c1	x	x	26.2	x	x
N#C[C@@H]1[C@@H](c2ccc(-c3ccccc3F)cc2)[C@@H](CO)N1C(=O)C1CCC1	x	x	81.5*	x	x
CCCNC(=O)Nc1ccc2c(c1)OC[C@H](C)N(Cc1ccc(-c3ccccn3)cc1)C[C@@H](C)[C@@H](OC)CN(C)C2=O	x	x	100.1*	x	x
O=C(N/N=C/c1cc([N+](=O)[O-])ccc1O)C(O)(c1ccccc1)c1ccccc1	5.6	2.0	6.2	13.3	18.0
SMILES	EBV LMP1 NFkB	aSyn 5UTR inh	PAX8 inh HTS	Shn3 inh set2	MITF TRPM1 inh
CCCCC[C@@H](/C=C/C1C(=O)C=C[C@H]1C/C=C\CCCC(=O)OC)OC(C)=O (stereo partly drawn)	18.0	x	5.4	36.9	67.6*
CC(C)(C)c1ccc(C(=O)NCCCN2CCN(CCCNC(=O)c3ccc(C(C)(C)C)cc3)CC2)cc1	-4.0	-9.7	70.1*	83.0	90.1*
CCOc1cccc2sc(N(CCCN(C)C)C(=O)c3ccc(S(=O)(=O)N(CC)Cc4ccccc4)cc3)nc12	-21.4	70.8*	-1.0	9.6	56.9
Cc1cc(=O)oc2cc(O)cc(O)c12	-14.2	x	9.5	-8.6	-3.8
CC(=O)Cn1ncc(N(C)Cc2ccccc2)c(Cl)c1=O	-15.8	-51.3	-40.3	-10.7	-53.4
Cc1ccc(Nc2nc3ccccc3nc2-n2nc(C)cc2C)cc1	-2.3	16.3	5.5	3.4	x
Cc1nc([N+](=O)[O-])c(Br)n1CC(=O)c1ccc2ccccc2c1	-30.6	-24.4	x	95.0*	34.5
CC(C)Cn1c(C(C)C)nc([N+](=O)[O-])c1S(=O)(=O)c1ccc(F)cc1	-18.0	-35.8	59.8	19.1	48.6
C[C@H](O)C#Cc1ccc2c(c1)O[C@@H](CN(C)Cc1ccc(-c3ccccc3)cc1)[C@H](C)CN([C@H](C)CO)S2(=O)=O	x	x	94.0*	x	x
COc1ccc(N2C(=O)C3C4c5ccccc5C(C=Nc5ccc(C)cc5C)(c5ccccc54)C3C2=O)cc1 (stereo not drawn)	11.5	15.8	65.0*	23.9	23.0
CCOC(=O)c1cc([N+](=O)[O-])c([N+](=O)[O-])cc1NC(C)=O	21.8	7.1	23.3	98.1*	87.8*
Cc1ccc(/C=N/NC(=O)c2nnn(-c3nonc3N)c2CNc2ccccc2)cc1	0.1	-7.7	-22.1	17.7	8.0
COc1ccc(-c2cc3ccccc3n2CC(O)CN2CCCCC2)cc1 (stereo not drawn)	-5.4	-11.9	-16.7	-28.4	-13.2
CCN(CC)CCC(=O)Nc1cccc2c1C(=O)c1ccccc1C2=O	-38.3	-5.0	-60.5	-18.9	70.9*
CCOC(=O)C1=C(CC)Nc2ccccc2N=C1NC(=O)c1cc(C)on1	4.5	x	-5.6	-4.2	9.5
Cc1ccc2sc(N(CCCN(C)C)C(=O)c3ccc(S(=O)(=O)N(C)Cc4ccccc4)cc3)nc2c1C	-9.8	-72.8	26.9	-66.0	77.9*
COc1ccccc1S(=O)(=O)Nc1ccc2c(c1)C(=O)N(C)C[C@H](OC)[C@@H](C)CN[C@H](C)CO2	x	x	-12.2	x	x
CC1=CC(C)(C)N(C(=O)c2ccc(F)cc2)c2cc3c(cc21)OCO3	7.5	25.1	-4.1	-5.9	-16.1
Cc1ccc(S(=O)(=O)N(C)C[C@@H]2OCCCC[C@H](C)Oc3ccc(NS(=O)(=O)c4ccc(Cl)cc4)cc3C(=O)N([C@H](C)CO)C[C@@H]2C)cc1	x	x	73.9*	x	x
O=C(CCCN1C(=O)/C(=C/c2ccccc2Cl)SC1=S)NNC(=O)c1ccncc1	8.0	25.3	1.0	14.7	10.0
COc1cc2c(c(OC)c1OC)-c1ccc(OC)c(=O)cc1[C@@H](NC(C)=O)CC2	-1.8	95.7*	95.8*	-0.7	39.9
CC1(C)NC(=O)N(CCCCOc2cccc(C(F)(F)F)c2)C1=O	4.1	40.4	x	6.7	6.8
Cc1ccc(Nc2c(-c3ccccn3)nc3cccc(C)n23)cc1	27.1	13.7	53.4	89.8*	70.6*
Cc1cc2nc(-c3ccc(SCC(=O)Nc4nccs4)nc3)[nH]c2cc1C	-11.1	x	x	9.2	74.1*

From PubChem
